These results are taken from the supplement of paper PMC10849652.

Targets with a hit are over-represented here; the source holds about 8,800 in all. About 0.5% of all pairs of compound and target were hits.

Chain of UniProt P13667 (P13667 whole entry, looked up): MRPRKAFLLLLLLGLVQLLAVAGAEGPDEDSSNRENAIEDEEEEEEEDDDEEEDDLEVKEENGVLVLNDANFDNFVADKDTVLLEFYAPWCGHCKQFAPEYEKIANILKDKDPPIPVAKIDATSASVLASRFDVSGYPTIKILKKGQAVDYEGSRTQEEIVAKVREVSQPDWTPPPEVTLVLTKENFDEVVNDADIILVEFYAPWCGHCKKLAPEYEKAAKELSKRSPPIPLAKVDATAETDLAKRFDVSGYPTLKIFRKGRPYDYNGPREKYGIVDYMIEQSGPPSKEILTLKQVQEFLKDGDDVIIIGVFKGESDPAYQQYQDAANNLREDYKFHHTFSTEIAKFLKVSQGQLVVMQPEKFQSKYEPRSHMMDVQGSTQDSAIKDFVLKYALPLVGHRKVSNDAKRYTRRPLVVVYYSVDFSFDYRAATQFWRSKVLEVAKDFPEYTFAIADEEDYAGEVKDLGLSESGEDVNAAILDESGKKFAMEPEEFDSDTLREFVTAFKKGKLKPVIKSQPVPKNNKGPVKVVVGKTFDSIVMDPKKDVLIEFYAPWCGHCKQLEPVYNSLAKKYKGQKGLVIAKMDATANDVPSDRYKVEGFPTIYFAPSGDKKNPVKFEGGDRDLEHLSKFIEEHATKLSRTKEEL
Chain of UniProt Q9H0N5 (Q9H0N5 whole entry, looked up): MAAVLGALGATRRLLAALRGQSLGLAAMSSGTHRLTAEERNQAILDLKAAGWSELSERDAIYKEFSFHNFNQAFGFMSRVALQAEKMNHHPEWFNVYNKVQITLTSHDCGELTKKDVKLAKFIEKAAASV
Chain of UniProt P18031 (P18031 whole entry, looked up): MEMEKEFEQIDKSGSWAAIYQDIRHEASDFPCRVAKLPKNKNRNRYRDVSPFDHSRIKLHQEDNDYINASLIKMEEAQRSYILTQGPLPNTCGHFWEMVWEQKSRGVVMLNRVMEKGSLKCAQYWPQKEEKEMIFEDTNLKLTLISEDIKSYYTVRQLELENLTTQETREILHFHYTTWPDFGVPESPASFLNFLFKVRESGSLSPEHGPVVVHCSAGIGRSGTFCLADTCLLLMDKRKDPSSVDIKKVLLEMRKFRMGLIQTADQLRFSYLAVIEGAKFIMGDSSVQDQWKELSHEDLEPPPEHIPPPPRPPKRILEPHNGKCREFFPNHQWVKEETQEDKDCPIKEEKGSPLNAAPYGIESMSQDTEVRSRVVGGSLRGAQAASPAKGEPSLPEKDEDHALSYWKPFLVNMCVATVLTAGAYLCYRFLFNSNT
Chain of UniProt Q93100 (Q93100 whole entry, looked up): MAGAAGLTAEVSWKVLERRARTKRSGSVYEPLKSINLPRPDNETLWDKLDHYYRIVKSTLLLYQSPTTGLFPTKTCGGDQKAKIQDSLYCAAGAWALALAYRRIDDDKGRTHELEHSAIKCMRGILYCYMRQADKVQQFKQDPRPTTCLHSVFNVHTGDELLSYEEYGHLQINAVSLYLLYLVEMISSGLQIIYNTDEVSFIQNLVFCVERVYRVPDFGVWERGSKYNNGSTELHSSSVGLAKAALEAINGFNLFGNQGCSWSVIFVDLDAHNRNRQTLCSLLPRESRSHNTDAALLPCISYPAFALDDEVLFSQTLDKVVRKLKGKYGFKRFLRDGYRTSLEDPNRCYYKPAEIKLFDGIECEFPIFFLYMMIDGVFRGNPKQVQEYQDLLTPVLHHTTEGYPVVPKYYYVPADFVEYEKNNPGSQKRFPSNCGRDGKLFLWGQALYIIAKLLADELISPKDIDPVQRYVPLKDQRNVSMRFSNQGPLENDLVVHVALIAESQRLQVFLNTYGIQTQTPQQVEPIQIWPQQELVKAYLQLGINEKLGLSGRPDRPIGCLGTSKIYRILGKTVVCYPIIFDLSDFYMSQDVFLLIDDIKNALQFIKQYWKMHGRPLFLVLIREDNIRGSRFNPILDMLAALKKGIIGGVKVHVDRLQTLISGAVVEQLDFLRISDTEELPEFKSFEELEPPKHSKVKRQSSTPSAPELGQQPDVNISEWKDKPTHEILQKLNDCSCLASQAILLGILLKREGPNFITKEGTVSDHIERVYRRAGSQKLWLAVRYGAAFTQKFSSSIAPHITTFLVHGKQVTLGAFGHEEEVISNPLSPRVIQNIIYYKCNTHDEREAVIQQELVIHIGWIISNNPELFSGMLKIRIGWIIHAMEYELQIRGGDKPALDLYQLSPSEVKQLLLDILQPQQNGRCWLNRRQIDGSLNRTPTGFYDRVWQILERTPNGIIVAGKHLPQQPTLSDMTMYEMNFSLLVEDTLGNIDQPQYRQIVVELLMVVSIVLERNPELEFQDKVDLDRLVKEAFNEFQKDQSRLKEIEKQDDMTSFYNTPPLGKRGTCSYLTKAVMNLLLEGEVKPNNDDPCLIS
Chain of UniProt Q9P215 (Q9P215 whole entry, looked up): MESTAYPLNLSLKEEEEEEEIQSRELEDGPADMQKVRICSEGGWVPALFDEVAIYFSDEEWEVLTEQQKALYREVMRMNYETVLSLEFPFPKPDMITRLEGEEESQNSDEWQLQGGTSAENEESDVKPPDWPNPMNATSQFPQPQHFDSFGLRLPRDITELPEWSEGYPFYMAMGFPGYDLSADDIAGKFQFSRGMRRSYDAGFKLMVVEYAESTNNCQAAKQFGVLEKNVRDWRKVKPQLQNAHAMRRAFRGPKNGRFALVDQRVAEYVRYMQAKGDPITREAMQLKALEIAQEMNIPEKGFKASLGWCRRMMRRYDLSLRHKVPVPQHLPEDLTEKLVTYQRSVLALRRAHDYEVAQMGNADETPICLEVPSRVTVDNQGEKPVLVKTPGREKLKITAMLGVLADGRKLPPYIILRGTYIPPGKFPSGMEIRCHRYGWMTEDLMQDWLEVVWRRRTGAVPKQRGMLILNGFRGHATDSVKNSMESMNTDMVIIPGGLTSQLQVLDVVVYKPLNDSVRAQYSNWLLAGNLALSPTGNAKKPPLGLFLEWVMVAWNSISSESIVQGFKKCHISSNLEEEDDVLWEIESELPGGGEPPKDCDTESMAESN
Chain of UniProt Q9H4Z3 (Q9H4Z3 whole entry, looked up): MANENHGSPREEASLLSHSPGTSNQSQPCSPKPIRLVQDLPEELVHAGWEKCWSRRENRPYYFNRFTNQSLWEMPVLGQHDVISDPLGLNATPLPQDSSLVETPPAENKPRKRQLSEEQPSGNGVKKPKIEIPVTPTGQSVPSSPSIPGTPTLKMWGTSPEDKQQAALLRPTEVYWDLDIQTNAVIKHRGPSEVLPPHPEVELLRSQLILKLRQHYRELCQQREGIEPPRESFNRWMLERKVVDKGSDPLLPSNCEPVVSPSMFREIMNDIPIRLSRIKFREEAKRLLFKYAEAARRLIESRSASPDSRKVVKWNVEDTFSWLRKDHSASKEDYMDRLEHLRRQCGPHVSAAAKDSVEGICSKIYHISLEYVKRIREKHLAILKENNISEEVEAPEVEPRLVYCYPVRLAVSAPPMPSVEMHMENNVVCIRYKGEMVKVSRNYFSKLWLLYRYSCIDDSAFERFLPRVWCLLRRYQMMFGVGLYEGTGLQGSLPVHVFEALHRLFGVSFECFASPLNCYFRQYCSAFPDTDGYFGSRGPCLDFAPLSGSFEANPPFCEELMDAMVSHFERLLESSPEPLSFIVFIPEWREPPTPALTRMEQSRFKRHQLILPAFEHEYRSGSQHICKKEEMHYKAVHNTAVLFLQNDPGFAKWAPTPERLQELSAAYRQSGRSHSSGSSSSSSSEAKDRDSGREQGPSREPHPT
Chain of UniProt Q9H939 (Q9H939 whole entry, looked up): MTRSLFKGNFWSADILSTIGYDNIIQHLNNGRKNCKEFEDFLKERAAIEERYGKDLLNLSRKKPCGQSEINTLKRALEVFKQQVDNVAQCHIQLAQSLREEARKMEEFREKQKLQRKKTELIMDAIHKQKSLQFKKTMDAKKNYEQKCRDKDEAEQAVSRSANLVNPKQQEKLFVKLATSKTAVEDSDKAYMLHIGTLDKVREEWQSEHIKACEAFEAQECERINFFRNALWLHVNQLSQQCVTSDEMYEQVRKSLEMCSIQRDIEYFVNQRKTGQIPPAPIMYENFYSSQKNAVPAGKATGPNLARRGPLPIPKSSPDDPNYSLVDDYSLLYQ
Chain of UniProt Q53EL6 (Q53EL6 whole entry, looked up): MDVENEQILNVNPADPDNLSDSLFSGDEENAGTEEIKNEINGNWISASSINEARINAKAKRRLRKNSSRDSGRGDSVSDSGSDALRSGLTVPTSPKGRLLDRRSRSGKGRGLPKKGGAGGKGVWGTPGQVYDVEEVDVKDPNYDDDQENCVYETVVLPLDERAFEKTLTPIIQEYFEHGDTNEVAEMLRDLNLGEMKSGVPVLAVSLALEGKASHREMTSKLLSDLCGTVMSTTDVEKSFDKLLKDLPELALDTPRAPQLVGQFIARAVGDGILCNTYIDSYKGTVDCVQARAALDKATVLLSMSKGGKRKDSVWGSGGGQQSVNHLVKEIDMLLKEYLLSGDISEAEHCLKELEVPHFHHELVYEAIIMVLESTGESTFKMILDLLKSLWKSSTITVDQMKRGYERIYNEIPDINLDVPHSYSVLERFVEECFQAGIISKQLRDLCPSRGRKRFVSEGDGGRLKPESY
Chain of UniProt P07737 (P07737 whole entry, looked up): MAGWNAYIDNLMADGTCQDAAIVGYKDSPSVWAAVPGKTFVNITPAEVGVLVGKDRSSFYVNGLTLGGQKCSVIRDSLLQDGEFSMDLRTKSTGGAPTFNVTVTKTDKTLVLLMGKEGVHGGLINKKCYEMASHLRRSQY
Chain of UniProt Q9UHV9 (Q9UHV9 whole entry, looked up): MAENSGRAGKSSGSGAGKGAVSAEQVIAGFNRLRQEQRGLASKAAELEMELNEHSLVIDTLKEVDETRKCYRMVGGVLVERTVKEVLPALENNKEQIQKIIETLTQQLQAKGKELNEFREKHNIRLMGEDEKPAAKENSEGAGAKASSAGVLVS
Chain of UniProt O95336 (O95336 whole entry, looked up): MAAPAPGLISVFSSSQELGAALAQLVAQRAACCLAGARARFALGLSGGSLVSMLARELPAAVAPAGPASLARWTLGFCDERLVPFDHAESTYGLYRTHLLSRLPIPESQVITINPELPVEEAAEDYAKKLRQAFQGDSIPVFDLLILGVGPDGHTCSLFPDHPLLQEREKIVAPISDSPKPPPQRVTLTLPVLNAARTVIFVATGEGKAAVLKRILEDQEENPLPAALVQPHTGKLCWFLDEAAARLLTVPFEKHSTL

Compound in one assay: CC1=C(C2=C(C=C1)C(=O)C3=CC=CC=C3N2CCCN)C
As to the kind of experiment: log2 fold change, soluble protein after heating vs DMSO (PISA); higher = thermal stabilisation; K562 lysate, 10 uM; active = over 0.2 and 3.5 SD of the protein, either way, in both replicates (recomputed). The gist of the method: (§1)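 Dounce homogenisation of K562 pellets in PBS pH 7.4 with 1 mM MgCl2 produced a crude extract, used at 1 mg/mL protein. Exposure to 10 μM compound lasted 30 min, and aliquots were then heated for 3 min across 48°C-58°C, pooled and brought to 0.5% NP-40 at 4°C. The supernatant after 21,000xg for 90 min was quantified by TMTpro 16plex LC-MS/MS with channel sums equalised. Duplicate values are given as log-two fold change in thermal stability relative to solvent controls.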
With PFDN2 (UniProt Q9UHV9), the log2 fold change is 0.034 (inactive).
On the same count and under the same terms, for PUM1 isoform 3 (UniProt Q14671) the value was 0.044 (inactive).
Still for that read-out and setting: for POLR2G (UniProt P62487) the value was 0.02 (inactive); for PRKCSH (UniProt K7ELL7), -0.017 (inactive).
As for PTK2 (UniProt Q05397), the log2 fold change was 0.011 (inactive).
Same read-out and setting: the same measure for PCIF1 (UniProt Q9H4Z3): 0.037 (inactive); for PIK3C3 (UniProt Q8NEB9): -0.015 (inactive); for PDIA4 (UniProt P13667): 0.021 (inactive).
With PDCD4 (UniProt Q53EL6), the log2 fold change was -0.003 (inactive).
The same measure, in the same setting: the same measure for QKI (UniProt Q96PU8): 0.069 (inactive).
As for PTS (UniProt Q03393), the log2 fold change is -0.102 (inactive).
Same read-out and setting: the same measure for POMP (UniProt Q9Y244): -0.09 (inactive); for POLD3 (UniProt Q15054): -0.008 (inactive).
Same read-out and setting: the same measure for PI4KB (UniProt Q9UBF8): -0.018 (inactive).
The same measure, in the same setting: for PDE4DIP isoform 4 (UniProt Q5VU43) the value was 0.006 (inactive).
For the target PTPN6 isoform 4 (UniProt P29350), the log2 fold change is -0.081 (inactive).
Same read-out and setting: the same measure for PGLS (UniProt O95336): -0.075 (inactive); for PFKFB2 (UniProt O60825): -0.001 (inactive); for PSTPIP2 (UniProt Q9H939): -0.037 (inactive).
The same measure, in the same setting: the same measure for PI4K2A (UniProt Q9BTU6): 0.028 (inactive).
The same measure, in the same setting: for PLEKHO2 (UniProt Q8TD55) the value was 0.069 (inactive); for PLIN2 (UniProt Q99541), -0.007 (inactive).
Regarding PHLDB1 (UniProt Q86UU1), the log2 fold change was -0.009 (inactive).
Still for that read-out and setting: for PTPN23 (UniProt Q9H3S7) the value was 0.01 (inactive).
Take PI4KA (UniProt P42356): the log2 fold change is -0.039 (inactive).
The same measure, in the same setting: for PKP3 isoform 2 (UniProt Q9Y446) the value was 0.021 (inactive).
Still for that read-out and setting: the same measure for PCBP2 isoform 3 (UniProt Q15366): 0.06 (inactive); for PTPN1 (UniProt P18031): -0.002 (inactive).
Still for that read-out and setting: the same measure for PPP2R3C (UniProt Q969Q6): -0.02 (inactive); for PPT2 isoform 3 (UniProt Q9UMR5): 0.002 (inactive); for PDCD6IP (UniProt Q8WUM4): 0.004 (inactive).
In the case of PCBD2 (UniProt Q9H0N5), the log2 fold change was 0.022 (inactive).
Still for that read-out and setting: the same measure for PHKB isoform 3 (UniProt Q93100): -0.069 (inactive).
Same read-out and setting: for PFN1 (UniProt P07737) the value was 0.009 (inactive).
Turning to PIGO (UniProt Q8TEQ8), the log2 fold change is -0.05 (inactive).
Same read-out and setting: for PYCR2 (UniProt Q96C36) the value was 0.001 (inactive); for POGK (UniProt Q9P215), 0.04 (inactive).

Compound in another assay: CC1=C(C=C(C=C1)NC(=O)C2=CC(=CC=C2)C(C)(C)C#N)NC3=CC4=C(C=C3)N=CN(C4=O)C
The description is as above. The gist of the method:
as §1
Consider PFDN2 (UniProt Q9UHV9), for which the log2 fold change is -0.017 (inactive).
On to PUM1 isoform 3 (UniProt Q14671), for which the log2 fold change is -0.435 (active).
On the same count and under the same terms, for POLR2G (UniProt P62487) the value was 0.029 (inactive); for PRKCSH (UniProt K7ELL7), -0.019 (inactive); for PTK2 (UniProt Q05397), -0.054 (inactive).
Still for that read-out and setting: for PCIF1 (UniProt Q9H4Z3) the value was -0.033 (inactive); for PIK3C3 (UniProt Q8NEB9), -0.002 (inactive).
For PDIA4 (UniProt P13667), the log2 fold change is -0.038 (inactive).
On the same count and under the same terms, for PDCD4 (UniProt Q53EL6) the value was 0.032 (inactive); for QKI (UniProt Q96PU8), -0.094 (inactive).
As for PTS (UniProt Q03393), the log2 fold change is 0.034 (inactive).
The same measure, in the same setting: the same measure for POMP (UniProt Q9Y244): 0.048 (inactive).
For POLD3 (UniProt Q15054), the log2 fold change was -0.022 (inactive).
Still for that read-out and setting: for PI4KB (UniProt Q9UBF8) the value was 0.022 (inactive).
Same read-out and setting: for PDE4DIP isoform 4 (UniProt Q5VU43) the value was 0.054 (inactive); for PTPN6 isoform 4 (UniProt P29350), -0.031 (inactive).
Still for that read-out and setting: the same measure for PGLS (UniProt O95336): 0.038 (inactive); for PFKFB2 (UniProt O60825): -0.013 (inactive); for PSTPIP2 (UniProt Q9H939): 0.022 (inactive).
Take PI4K2A (UniProt Q9BTU6): the log2 fold change is -0.06 (inactive).
As to PLEKHO2 (UniProt Q8TD55), the log2 fold change is 0.048 (inactive).
Still for that read-out and setting: for PLIN2 (UniProt Q99541) the value was 0.016 (inactive); for PHLDB1 (UniProt Q86UU1), 0.114 (inactive); for PRKD3 (UniProt O94806), -0.068 (inactive).
Still for that read-out and setting: the same measure for PTPN23 (UniProt Q9H3S7): -0.015 (inactive); for PI4KA (UniProt P42356): 0.032 (inactive).
On the same count and under the same terms, for PUF60 isoform 2 (UniProt Q9UHX1) the value was 0.032 (inactive); for PKP3 isoform 2 (UniProt Q9Y446), 0.004 (inactive).
In the case of PCBP2 isoform 3 (UniProt Q15366), the log2 fold change was -0.017 (inactive).
Still for that read-out and setting: for PTPN1 (UniProt P18031) the value was 0.006 (inactive); for PPT2 isoform 3 (UniProt Q9UMR5), -0.038 (inactive).
Still for that read-out and setting: for PDCD6IP (UniProt Q8WUM4) the value was -0.037 (inactive).
Still for that read-out and setting: for PCBD2 (UniProt Q9H0N5) the value was 0.027 (inactive); for PHKB isoform 3 (UniProt Q93100), -0.019 (inactive); for PFN1 (UniProt P07737), 0.007 (inactive).
Turning to PIGO (UniProt Q8TEQ8), the log2 fold change is -0.1 (inactive).
The same measure, in the same setting: the same measure for PYCR2 (UniProt Q96C36): 0.013 (inactive); for POGK (UniProt Q9P215): 0.01 (inactive).
